The results in this text go back to PMC5540273 (PLoS ONE, 2017).
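Note: KINOMEscan kinase panel screen.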

For this test, the system named is EPHA8. Particulars: concentration: 1 μM, replicates: in singlicate; n = 1.
For the molecule `Cc1cccc(-c2nc(Nc3cccc(C(N)=O)c3)c3ccccc3n2)n1` [GW876019], the “%Inh” value worked out at 7%. For `CC(C)(C)c1ccc(C(=O)Nc2cn3cc(-c4cccnc4)ccc3n2)cc1`, the “%Inh” value was 8%. The same measure for `Clc1cc(Cl)cc(Nc2ccnc(Nc3cc(Cl)cc(Cl)c3)n2)c1` [GSK175726]: 17%; for `COc1ccc(CNC(=O)NC2CCN(c3ccnc(Nc4cc(OC)c(OC)c(OC)c4)n3)C2)cc1` (stereo not drawn) [GSK1379748]: 8%; for `Fc1cccc(COc2nnc(-c3ccc4c(c3)CCO4)o2)c1`: 16%.

Turning to `CN1C(=O)C(Nc2ccc(Cl)c(C(=O)O)c2)=C(c2ccc(Cl)cc2)C1=O` [SB-404290], the “%Inh” value was 19%. `Cn1cncc1-c1ccc2ncnc(Nc3ccc(OCc4ccccc4)cc3)c2c1` [GW320571]: the “%Inh” value amounted to 12%. As to `Nc1ncnc2[nH]c(-c3ccccc3)nc12` [AH5015], the “%Inh” value was found to be 25%.

On to `Cc1nnc(-c2ccc3occ(-c4ccc(S(C)=O)cc4)c3c2)[nH]1` (stereo not drawn), for which the “%Inh” value turned out to be 6%. Under `Fc1cc(Cl)ccc1Nc1ccnc2cc(I)ccc12` [GW551191] stands 44%; under `CC(C)(C)c1ccc(C(=O)Nc2cn3cc(Cl)ccc3n2)cc1`, 0%.

For the molecule `C[C@@H]1CCCCN1c1cc(-c2ccc3c(N)n[nH]c3c2)nc(N)n1` [GSK2258759], the “%Inh” value is reported as 3%.

For the molecule `Cc1cccc(-c2nc(Nc3ccc4[nH]ncc4c3)c3ccccc3n2)n1` [GW857175], the “%Inh” value is listed as 0%. In the case of `Cc1cccc(-c2cc(Nc3ccncc3)c3ccccc3n2)n1` [GSK223675], the “%Inh” value stood at 0%.

Regarding `COc1cc2nccc(Nc3ccc(NC(=O)c4ccc(C)cc4)c(O)c3)c2cc1OC.Cl` [GW440132], the “%Inh” value was 5%. For `COc1cc(Nc2nccc(N3CCC(NC(=O)Nc4cc(C)ccc4C)C3)n2)cc(OC)c1OC` (stereo not drawn) [GSK1379762], the “%Inh” value came out at 33%. The same measure for `COC(=O)c1c(-c2ccccc2)c2cc(OC)ccc2c(=O)n1Cc1ccccc1`: 1%. The same measure for `Cc1c(Cn2ccn3c(=O)cc(N4CCOCC4)nc23)cccc1C(F)(F)F` [GSK2289044]: 0%. Take `Cl.Oc1ccc(-c2nc(-c3ccccc3)[nH]c2-c2ccncc2)cc1` [SB-428218]: the “%Inh” value stood at 4%. Take `CC1=C(C(=O)Nc2cc3cn[nH]c3cc2F)C(c2ccc(C(F)(F)F)cc2)CC(=O)N1` (stereo not drawn) [GSK429286]: the “%Inh” value was 23%.

In the case of `CCCc1ccc(S(=O)(=O)NC2CCN(c3ccnc(Nc4ccc(F)cc4)n3)C2)cc1` (stereo not drawn) [GSK1379715], the “%Inh” value came out at 23%. Take `Cc1ccc(NC(=O)Nc2cccc(Cl)c2)cc1-c1ccc(C(=O)Nc2ccncc2)cc1` [GSK1398468]: the “%Inh” value turned out to be 38%. With `O=S(=O)(c1ccc(-c2ccnc3[nH]ccc23)cc1)N1CCCC1` [GSK846226], the “%Inh” value was 4%. The same measure for `Cn1ccc2ncnc(Oc3ccc(NC(=O)Nc4ccccc4)cc3)c21`: 0%; for `CCn1c(-c2ccccn2)nc2cnccc21` [SB-736398]: 5%; for `CC(=O)Nc1nc2cnc(Nc3cc(NC(=O)c4cccc(CCC#N)c4)ccc3C)nc2s1`: 16%. Under `Cc1cccc(-c2nc(C)cc(Nc3ccncc3)n2)n1` [GSK257997] stands 8%; under `CS(=O)(=O)c1ccc(-c2c(-c3ncn[nH]3)sc(N3CCOCC3)c2C#N)cc1`, 0%. Regarding `O=C(O)COc1ncnc2cc(-c3ccc4[nH]ncc4c3)sc12`, the “%Inh” value is given as 0%.

For the molecule `Cc1c(O)cccc1Nc1ccnc2ccc(C(F)(F)F)cc12.Cl` [GW466413], the “%Inh” value is listed as 8%.

As to `O=C(Nc1ccc2c(c1)OCO2)NC1CCN(c2ccnc(Nc3ccc(F)cc3)n2)C1` (stereo not drawn) [GSK1379724], the “%Inh” value is reported as 9%. With `Cl.c1ccc(-c2n[nH]cc2-c2ccnc(-c3ccc(CN4CCOCC4)cc3)c2)nc1` [GW776245], the “%Inh” value turned out to be 19%. As to `Cc1ccc(NC(=O)Nc2cc(C(C)(C)C)nn2-c2ccccc2)cc1` [GSK1014915], the “%Inh” value is given as 25%.
